From ChEMBL document CHEMBL4888484, “Replenishing the malaria drug discovery pipeline: Screening and hit evaluation of the MMV Hit Generation Library 1 (HGL1) against asexual blood stage Plasmodium falciparum ,using a nano luciferase reporter read-out” (2022)
Among all 4,800 compounds or so, about 420 (8.8%) showed an effect of 50% or more. Shown is part of a subset that was picked to be rich in strong results.

These compounds were tested on Plasmodium falciparum (assay: Confirmatory screen in NF54 nanoGlo assay, in single point, at 2uM, 72h). Settings: timepoint 72 hour.
Type: functional, Erythrocyte
`CCN(C(=O)Cn1ncn2nc(-c3cccc4ccccc34)cc2c1=O)c1ccccc1` was tested, and the “% Inhibition” value was 1%. For `Nc1cc2c(cc1C1=Nc3ccccc3C(c3ccccc3)(c3ccccc3)N1)OCO2`, the “% Inhibition” value was 10%. `Cc1nn(C)cc1-c1nnc(-c2ccccc2)o1` was tested, and the “% Inhibition” value was -17%. In the case of `Clc1ccc(COc2ccc(Cl)cc2CNCCCn2ccnc2)c(Cl)c1`, the “% Inhibition” value is reported as 95%. For `O=C1O[C@@H](CO)CN1c1cccc(F)c1`, the “% Inhibition” value was -4%. For `Cc1ccc[n+](Cc2ccc3ccccc3n2)c1`, the “% Inhibition” value was 53%. In the case of `Cc1cc([C@H](Nc2ccccn2)c2ccccc2)c(NC(=O)c2ccccc2)s1`, the “% Inhibition” value is reported as 4%. In the case of `O=C(Nc1ccccc1)c1ccc(Nc2ncc(-c3cccc(F)c3)cn2)cc1`, the “% Inhibition” value is reported as -3%. In the case of `O=C(CCC(=O)c1ccc(F)cc1F)NS(=O)(=O)c1cccnc1`, the “% Inhibition” value is reported as -4%. With `Cn1cc(C(=O)NCC2CCN(S(=O)(=O)c3cccs3)CC2)cn1` the “% Inhibition” value was -2%. `O=c1[nH]c2ccccc2c(NCc2ccccc2)c1N1CCN(c2ccccc2)CC1` was tested, and the “% Inhibition” value was 5%. In the case of `CCOCCC1(CNC(=O)c2cc(C)n[nH]2)CCC1`, the “% Inhibition” value is reported as -1%. For `Cc1ccccc1[C@H]1CCN(c2ccc(NC(=O)c3ccc(F)cc3)c(C(=O)O)c2)C1`, the “% Inhibition” value was -11%. For `Cc1ccc(N2CCCC2)c(C(=O)N2CCN(Cc3c(C)nc4cc(C)ccn34)CC2)c1`, the “% Inhibition” value was 3%. For `CCn1cc(-c2nc(-c3ccccc3C)no2)c(=O)c2cc(F)c(N3CCCCC3)cc21`, the “% Inhibition” value was 47%. `c1ccc2cc(-c3ccc4ccccc4n3)ccc2c1` was tested, and the “% Inhibition” value was -1%. For `Cc1cc2ncn([C@@H](C)c3nc(-c4cnccn4)cs3)c2cc1C`, the “% Inhibition” value was 0%. With `COc1ccccc1N1CCN(Cc2nc3ccccc3c(=O)n2-c2ccc(F)cc2)CC1` the “% Inhibition” value was 6%. For `CC(C)(NCCc1c[nH]c2ccccc12)c1nnnn1Cc1cccnc1`, the “% Inhibition” value was 3%. With `O=C(Cc1ccc(N(Cc2cccc(F)c2)C(=O)C2CCCC2)cc1)NCCN1CCCC1` the “% Inhibition” value was 21%. With `O=c1cc2c(nn1Cc1ccccc1Cl)-c1ccccc1CC2` the “% Inhibition” value was -8%. In the case of `Cn1c(N2CCN(Cc3ccc4c(c3)OCO4)CC2)cc(=O)n(C)c1=O`, the “% Inhibition” value is reported as -12%. In the case of `O=C(CCC1CCCC1)N1CCC(N2CCCCCC2)CC1`, the “% Inhibition” value is reported as 6%. In the case of `Oc1cc(OCc2ccccc2F)ccc1-c1[nH]ncc1-c1ccccc1`, the “% Inhibition” value is reported as 75%. For `COc1ccc(OC)c([C@H](C)NC(=O)N2CCS(=O)(=O)CC2)c1`, the “% Inhibition” value was -3%. `Cc1cccc(C)c1OCC(=O)Nc1ccc(-c2nc3cc4ccccc4cc3[nH]2)cc1` was tested, and the “% Inhibition” value was 10%. With `COc1cc(OC)c(NC(=O)[C@H]2CCCN(c3nc4ccccc4[nH]c3=O)C2)cc1Cl` the “% Inhibition” value was -2%. `Cc1nc2ccccc2n1C(=O)c1sc2ccccc2c1Cl` was tested, and the “% Inhibition” value was -1%. For `Cn1cc(-c2ccc(Cl)cc2)c2ncn(CC(=O)Nc3cccc(Cl)c3)c(=O)c21`, the “% Inhibition” value was -5%. For `O=S(=O)(c1ccc(Br)cc1)N1CCOC12CCCCC2`, the “% Inhibition” value was -7%. `O=C(O)c1nccc(C(F)(F)F)c1Cl` was tested, and the “% Inhibition” value was -19%. For `CCn1nccc1CN(C)C(=O)c1cc(C)c(C)s1`, the “% Inhibition” value was 5%. In the case of `CC(C)(C)c1ccc(NC(=O)c2ccnnc2)c(O)c1`, the “% Inhibition” value is reported as -8%. `O=S(=O)(Cc1ccccc1)Nc1nnc[nH]1` was tested, and the “% Inhibition” value was -1%. `CCC(C)C(NC(=O)c1ccccc1NC(=O)c1ccco1)C(=O)N1CCCCCC1` (stereo not given) was tested, and the “% Inhibition” value was -9%. For `CCOC(=O)CCn1cc(F)c(=O)[nH]c1=O`, the “% Inhibition” value was 77%. With `Cc1ccc(CNC(=O)c2csnn2)n1C` the “% Inhibition” value was -1%. `O=C(COc1ccc(Cl)cc1)N1CC(n2cnnc2C2CC2)C1` was tested, and the “% Inhibition” value was -7%. For `COc1ccc(Cl)cc1CNC[C@H](C)O`, the “% Inhibition” value was -6%. With `Cc1nc2cc(NC(=O)[C@@]3(C)CCCN(C(=O)c4ccccc4)C3)ccc2o1` the “% Inhibition” value was 57%. In the case of `COc1ccc(S(=O)(=O)N2CCN(C(=O)N(C)C)[C@@H]2c2ccccc2)cc1`, the “% Inhibition” value is reported as 0%. For `C#CCN(C(=O)c1ccncc1CC)c1nccs1`, the “% Inhibition” value was -10%. `CCN(CCO)S(=O)(=O)c1ccc2c(c1)CCO2` was tested, and the “% Inhibition” value was -7%. In the case of `CCNC(=O)NCCOC(=O)c1cccc(C)c1Cl`, the “% Inhibition” value is reported as 1%. For `COc1ccc2oc(-c3ccc(CNC(=O)c4ccc(C)cc4)cc3)nc2c1`, the “% Inhibition” value was -3%. For `CC(C(=O)Nc1cc(F)ccc1F)N1CCCC(c2nncn2C(C)C)C1` (stereo not given), the “% Inhibition” value was -3%. For `CCCc1ccc(Cl)c(S(=O)(=O)Nc2nnc(C3CC3)o2)c1`, the “% Inhibition” value was 2%. In the case of `O[C@H]1Cc2ccccc2[C@H]1Nc1nc(-c2ccccn2)nc2c1CCNC2`, the “% Inhibition” value is reported as 13%. `O=C(c1cc(F)c[nH]1)N1CCN(C(=O)c2cc(F)c[nH]2)[C@@H]2CCCC[C@H]21` was tested, and the “% Inhibition” value was 13%. For `COc1ccccc1CNCCNC(=O)c1ccncc1`, the “% Inhibition” value was 8%. `OC1CCC(Nc2cncc(-n3cccn3)n2)CC1` (stereo not given) was tested, and the “% Inhibition” value was -2%. `Cn1c2ccc(Br)cc2c2cc(NS(=O)(=O)c3ccccc3)ccc21` was tested, and the “% Inhibition” value was 4%. For `COc1ccc(CCc2nc(NC(=O)c3[nH]nc4c3CCC4)n[nH]2)cc1`, the “% Inhibition” value was -1%. `COc1ccccc1C(=O)NC1=C(C)Nc2ncnn2[C@H]1c1c[nH]c2ccccc12` was tested, and the “% Inhibition” value was -5%. `CCC[N+]1(CC#C[C@@](O)(c2ccccc2)C(C)(CC)CC)CCCCC1` was tested, and the “% Inhibition” value was 48%. `COc1ccc(OC)c(CN2C(=O)c3cc4c(OC)ccc(OC)c4n3C[C@]2(C(=O)NC2CCCCCC2)c2ccccc2)c1` was tested, and the “% Inhibition” value was 18%. With `CC[C@H]1Cn2c(C(=O)NCc3ccc4c(c3)OCO4)cc3c(Cl)ccc(c32)O1` the “% Inhibition” value was -11%. For `COc1cc(Cl)c(C)cc1NC(=O)c1nc2cc(C)c(C)cc2n(C)c1=O`, the “% Inhibition” value was -3%. `COc1cc(=O)c(C(=O)N2CCC(C(N)=O)CC2)nn1-c1ccc(F)c(F)c1` was tested, and the “% Inhibition” value was 3%. `COc1cccc(Cn2nccc2NC(=O)C2CCOCC2)c1OC` was tested, and the “% Inhibition” value was -3%. With `O=C(Nc1ccccc1)c1ccc2c(c1)C(=O)N(CCc1ccccc1)C2=O` the “% Inhibition” value was -9%. For `O=C(Cc1ccccc1)Nc1c2c(nc3c1CCC3)CCCC2`, the “% Inhibition” value was 3%. `C#CCN(C(=O)c1cnn(CC(C)C)c1C(F)F)c1nccs1` was tested, and the “% Inhibition” value was -1%. `COc1ccc2c(NC(=O)Cc3c(C)noc3C)n[nH]c2c1` was tested, and the “% Inhibition” value was 0%. With `O=c1c2ccccc2nnn1-c1ncc(C(F)(F)F)cc1Cl` the “% Inhibition” value was -9%. For `CC1=N[C@H](N2CCN(c3ccccc3)CC2)NC(O)=C1`, the “% Inhibition” value was -12%. For `CC(C)(C)C(=O)Nc1cc(Br)c(O)c(Br)c1`, the “% Inhibition” value was 3%. `CCc1nn(C)cc1CN(Cc1cccc(O)c1)C1CCC(O)CC1` (stereo not given) was tested, and the “% Inhibition” value was -3%. `O=C(N[C@@H](Cn1nccn1)c1ccccc1)c1cc(Br)ccc1Cl` was tested, and the “% Inhibition” value was 65%. In the case of `CC1C=CC2C(=O)N(CC(F)(F)F)C(=O)C2C1C(=O)N1CCC(Cc2ccccc2)CC1` (stereo not given), the “% Inhibition” value is reported as -3%. In the case of `Cc1ccc(OCC(=O)Nc2cc(C)nn2-c2nc3c(cnn3-c3ccc(C)c(C)c3)c(=O)[nH]2)cc1`, the “% Inhibition” value is reported as 65%. In the case of `Cc1cc(C)cc(-c2cc3nc(C)cc(N4CCC(C(=O)NCc5cccc(F)c5)CC4)n3n2)c1`, the “% Inhibition” value is reported as 79%. With `COc1ccc(CCNc2nc(-c3ccc(OC)cc3F)c3c(N)n(-c4ccc(Cl)cc4)nc3n2)cc1` the “% Inhibition” value was 59%. `CC(C)C1(CNC(=O)C(=O)c2cc(S(N)(=O)=O)cn2C)CC1` was tested, and the “% Inhibition” value was -3%. `CC1CCCC(N2C(=O)c3ccccc3C2NCc2ccccc2)C1C` (stereo not given) was tested, and the “% Inhibition” value was 0%. For `Cc1ccc(NCc2ncccn2)cc1OCC1CCCCC1`, the “% Inhibition” value was 1%. For `O=C(Cn1cnc2ccc(Cl)cc2c1=O)NCc1ccc2c(c1)OCO2`, the “% Inhibition” value was -5%. In the case of `COc1ccccc1CNC(=O)c1cn(CC2(O)CCN(Cc3ccccc3)CC2)nn1`, the “% Inhibition” value is reported as -3%. `COc1ccc(C(=O)Nc2nnc([C@H]3CC(=O)N(c4ccc(C)cc4)C3)o2)cc1OC` was tested, and the “% Inhibition” value was -16%. `CC1CN(S(=O)(=O)CC2CCOC2)c2ccc(F)cc2O1` (stereo not given) was tested, and the “% Inhibition” value was -2%. With `CC[n+]1c(/C=C/N(C)c2ccccc2)oc2ccc(-c3ccccc3)cc21` the “% Inhibition” value was 89%. In the case of `CC(C)CC(=O)N=c1nc(S)ss1`, the “% Inhibition” value is reported as -4%. `Cc1cccc(CNC(=O)NC2CCOC2c2ccc(Cl)cc2)n1` (stereo not given) was tested, and the “% Inhibition” value was -15%. `O=C(NC[C@H]1CCCO1)N1CCN(c2nccs2)C(=O)C1` was tested, and the “% Inhibition” value was 1%. With `Cc1ccc(S(=O)(=O)Nc2ccc(Oc3ccc(NS(=O)(=O)c4ccc(C)cc4)cc3)cc2)cc1` the “% Inhibition” value was 3%. `Cc1ccc2nc(C3CC3)cc(C(=O)N3C[C@@H](O)C[C@H]3CO)c2c1` was tested, and the “% Inhibition” value was -4%. `COc1ccc(-c2nn3c(Cc4ccccn4)nnc3s2)cc1OC` was tested, and the “% Inhibition” value was 4%. In the case of `CCc1ccc(NC(=O)[C@H](C)N2CCC(NS(=O)(=O)c3cccs3)CC2)cc1`, the “% Inhibition” value is reported as 70%. In the case of `CCN(CCC1CCN(C(=O)Nc2ccc(OC3CCOCC3)c(C)c2)CC1)CC(C)C`, the “% Inhibition” value is reported as -3%. With `CCN(c1ccc(C(=O)N(C)C2(C#N)CCC2)cc1)C(C)C` the “% Inhibition” value was -3%. In the case of `CCN(CC)C(=O)c1cnc2snc(C)c2c1N1CCC(C(=O)Nc2c(C)cc(C)cc2C)CC1`, the “% Inhibition” value is reported as 57%. For `Cc1ccc(S(=O)(=O)N2CCN(C(=O)c3cc(C4CC4)nc4c3c(C)nn4C(C)C)CC2)cc1`, the “% Inhibition” value was -1%. `CCOC(=O)COc1cc(N)c(F)cc1Cl` was tested, and the “% Inhibition” value was -10%. For `Cc1cccc(NS(=O)(=O)c2cc(C(=O)NCc3ccc4c(c3)OCO4)ccc2Cl)c1C`, the “% Inhibition” value was 5%. `c1ccc(-c2cn[nH]c2N2CCNCC2)cc1` was tested, and the “% Inhibition” value was -7%. For `COc1ccc2cccc(NC(=O)c3cc(-c4cc(OC)c(OC)c(OC)c4)n[nH]3)c2n1`, the “% Inhibition” value was 64%. For `CS(=O)(=O)N1CC[C@H](N(C(=O)NCCc2ccccc2)C2CCOCC2)C1`, the “% Inhibition” value was -14%. For `Cc1nnc(NC(=O)c2cc(N3CCCC3)ncn2)s1`, the “% Inhibition” value was 14%. `O=c1[nH]nc(-c2ccc3ccccc3c2)c2conc12` was tested, and the “% Inhibition” value was 18%. In the case of `Cc1ccc(C(=O)OCC(=O)Nc2ccc3c(c2)OCO3)cn1`, the “% Inhibition” value is reported as -2%.
